# Results filed as inconclusive are left out. Entries that show only a call come without a potency. Values without a mark were called inactive. The source made the active and inactive calls. Calls follow the shape of the dose curve; as a rule, active = well fitted cell-killing curve with a large enough effect; inconclusive = small, poorly fitted or top-dose-only effect, or effect the other way; inactive = no such curve, though single readings can be large or run the other way.
# Tests used:
# [1] = Quantitative High-Throughput drug screen in 47 multiple myeloma cell lines against the NCATS MIPE library collection: MM1R_ATCC cell viability assay (AID 1918981); also: nearly all actives have a fitted effect of over 35% in size
# Summary of the method: (§1)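 Plated at 500 cells per well, myeloma lines received MIPE 4.0 compounds by pin tool. Following 48 h culture at 37 °C, CellTiter-Glo luminescence gave viability relative to DMSO and media-only controls.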
# [2] = Quantitative High-Throughput drug screen in 47 multiple myeloma cell lines against the NCATS MIPE library collection: LP1_DSMZ cell viability assay (AID 1918982); also: nearly all actives have a fitted effect of over 35% in size
# Summary of the method: as §1
# [3] = Quantitative High-Throughput drug screen in 47 multiple myeloma cell lines against the NCATS MIPE library collection: KMS28PE_JCRB cell viability assay (AID 1918983); also: nearly all actives have a fitted effect of over 35% in size
# Summary of the method: as §1
# [4] = Quantitative High-Throughput drug screen in 47 multiple myeloma cell lines against the NCATS MIPE library collection: L363_DSMZ cell viability assay (AID 1918984); conditions: L363 myeloma viability, CellTiter-Glo ATP luminescence, 48 h; viability (% of control): at 45.8 µM (top of the series); also: nearly all actives have a fitted effect of over 40% in size
# Summary of the method: as §1
# [5] = Quantitative High-Throughput drug screen in 47 multiple myeloma cell lines against the NCATS MIPE library collection: KMS34_JCRB cell viability assay (AID 1918985); also: nearly all actives have a fitted effect of over 40% in size
# Summary of the method: as §1
# [6] = Quantitative High-Throughput drug screen in 47 multiple myeloma cell lines against the NCATS MIPE library collection: OCIMY5_PLB cell viability assay (AID 1918988); also: nearly all actives have a fitted effect of over 65% in size
# Summary of the method: as §1
# [7] = Quantitative High-Throughput drug screen in 47 multiple myeloma cell lines against the NCATS MIPE library collection: OPM1_PLB cell viability assay (AID 1918989); also: nearly all actives have a fitted effect of over 40% in size
# Summary of the method: as §1
# [8] = Quantitative High-Throughput drug screen in 47 multiple myeloma cell lines against the NCATS MIPE library collection: SKMM1_PLB cell viability assay (AID 1919863); conditions: SKMM1 myeloma viability, CellTiter-Glo ATP, 48 h; viability: active compounds read low; also: nearly all actives have a fitted effect of over 35% in size
# Summary of the method: as §1
# [9] = Quantitative High-Throughput drug screen in 47 multiple myeloma cell lines against the NCATS MIPE library collection: U266_ATCC cell viability assay (AID 1919864); also: nearly all actives have a fitted effect of over 35% in size
# Summary of the method: as §1
# [10] = Quantitative High-Throughput drug screen in 47 multiple myeloma cell lines against the NCATS MIPE library collection: XG1_PLB cell viability assay (AID 1919866); also: nearly all actives have a fitted effect of over 35% in size
# Summary of the method: as §1
# [11] = Quantitative High-Throughput drug screen in 47 multiple myeloma cell lines against the NCATS MIPE library collection: VP6_DJ cell viability assay (AID 1919867); also: nearly all actives have a fitted effect of over 40% in size
# Summary of the method: as §1
# [12] = Quantitative High-Throughput drug screen in 47 multiple myeloma cell lines against the NCATS MIPE library collection: UTMC2_PLB cell viability assay (AID 1919868); conditions: CellTiter-Glo ATP luminescence, 48 h; viability (% of DMSO control): at 45.8 µM (top of the series); also: nearly all actives have a fitted effect of over 55% in size
# Summary of the method: as §1
# [13] = Quantitative High-Throughput drug screen in 47 multiple myeloma cell lines against the NCATS MIPE library collection: PE2_PLB cell viability assay (AID 1919869); also: nearly all actives have a fitted effect of over 35% in size
# Summary of the method: as §1
# [14] = Quantitative High-Throughput drug screen in 47 multiple myeloma cell lines against the NCATS MIPE library collection: PCM6_Riken cell viability assay (AID 1919870); also: nearly all actives have a fitted effect of over 30% in size
# Summary of the method: as §1
# [15] = Quantitative High-Throughput drug screen in 47 multiple myeloma cell lines against the NCATS MIPE library collection: OPM2_DSMZ cell viability assay (AID 1919872); also: nearly all actives have a fitted effect of over 30% in size
# Summary of the method: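 Relative luminescence from CellTiter-Glo served as the viability signal, referenced to DMSO-treated (100%) and cell-free medium (0%) controls. Treatment lasted 48 hours at 37C with 500 cells per well.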
# [16] = Quantitative High-Throughput drug screen in 47 multiple myeloma cell lines against the NCATS MIPE library collection: KMS11_JCRBsus cell viability assay (AID 1919873); also: nearly all actives have a fitted effect of over 50% in size
# Summary of the method: as §1
# [17] = Quantitative High-Throughput drug screen in 47 multiple myeloma cell lines against the NCATS MIPE library collection: KMS28BM_JCRB cell viability assay (AID 1919874); also: nearly all actives have a fitted effect of over 35% in size
# Summary of the method: as §1
# [18] = Quantitative High-Throughput drug screen in 47 multiple myeloma cell lines against the NCATS MIPE library collection: XG6_PLB cell viability assay (AID 1919865); also: nearly all actives have a fitted effect of over 40% in size
# Summary of the method: as §1
# [19] = Quantitative High-Throughput drug screen in 47 multiple myeloma cell lines against the NCATS MIPE library collection: RPMI8226_ATCC cell viability assay (AID 1919871); also: nearly all actives have a fitted effect of over 30% in size
# Summary of the method: as §1
# [20] = Quantitative High-Throughput drug screen in 47 multiple myeloma cell lines against the NCATS MIPE library collection: OCIMY7_PLB cell viability assay (AID 1918987); conditions: OCI-MY7 myeloma viability, CellTiter-Glo ATP, 48 h; viability (% of DMSO): at 45.8 µM (top of the series); also: nearly all actives have a fitted effect of over 65% in size
# Summary of the method: as §1
# Potency is read from the fitted curve at half-maximal effect.
compound,measurement,setting,value
CCN(CC)CCCCNc1nc2cc(Cl)c(Cl)cc2nc1-c1ccc(-c2cccs2)s1,Potency,[1],9.35 µM (active)
same,Potency,[2],8.33 µM (active)
same,Potency,[3],18.7 µM (active)
same,Potency,[4],5.9 µM (active)
same,Potency,[5],16.6 µM (active)
same,Potency,[6],7.43 µM (active)
same,Potency,[7],5.9 µM (active)
same,Potency,[8],16.6 µM (active)
same,Potency,[9],23.5 µM (active)
same,Potency,[10],8.33 µM (active)
same,Potency,[11],8.33 µM (active)
same,Potency,[12],9.35 µM (active)
same,Potency,[13],9.35 µM (active)
same,Potency,[14],8.33 µM (active)
same,Potency,[15],10.5 µM (active)
same,Potency,[16],8.33 µM (active)
same,Potency,[17],7.43 µM (active)
O=C(O)CCC=CCC[C@@H]1[C@H](N2CCCCC2)[C@@H](O)C[C@@H]1OCc1ccc(-c2ccccc2)cc1,Potency,[1],inactive
same,Potency,[2],inactive
same,Potency,[3],inactive
same,Potency,[4],inactive
same,Potency,[5],inactive
same,Potency,[6],inactive
same,viability,[8],114%
same,Potency,[9],inactive
same,Potency,[18],inactive
same,Potency,[10],inactive
same,Potency,[12],inactive
same,Potency,[13],inactive
same,Potency,[19],inactive
same,Potency,[15],inactive
same,Potency,[16],inactive
O=C1C(CCC(O)c2ccc(F)cc2)C(c2ccc(O)cc2)N1c1ccc(F)cc1 (configuration not stated),Potency,[1],inactive
same,Potency,[2],inactive
same,Potency,[3],inactive
same,Potency,[4],inactive
same,Potency,[5],inactive
same,Potency,[20],inactive
same,Potency,[7],inactive
same,viability,[8],99.3%
same,Potency,[18],2.09 µM (active)
same,Potency,[10],inactive
same,Potency,[11],3.32 µM (active)
same,Potency,[15],inactive
same,Potency,[16],inactive
CC[C@]1(O)C[C@H]2CN(CCC3=c4ccccc4=N[C]3[C@@](C(=O)OC)(c3cc4c(cc3OC)N(C)[C@H]3[C@@](O)(C(N)=O)[C@H](O)[C@]5(CC)C=CCN6CC[C@]43[C@@H]65)C2)C1,Potency,[1],0.0662 µM (active)
same,Potency,[2],0.0083 µM (active)
same,Potency,[3],0.0023 µM (active)
same,Potency,[4],0.132 µM (active)
same,Potency,[5],0.0053 µM (active)
same,Potency,[20],0.0662 µM (active)
same,Potency,[8],0.0148 µM (active)
same,Potency,[9],0.0935 µM (active)
same,Potency,[18],inactive
same,Potency,[12],0.0053 µM (active)
same,Potency,[15],0.0074 µM (active)
CCCCCOC(=O)Nc1nc(=O)n([C@@H]2O[C@H](C)[C@@H](O)C2O)cc1F (some centres not stated),Potency,[1],inactive
same,Potency,[2],inactive
same,Potency,[3],inactive
same,Potency,[4],inactive
same,Potency,[5],inactive
same,Potency,[20],inactive
same,Potency,[9],inactive
same,Potency,[18],3.32 µM (active)
same,Potency,[10],18.7 µM (active)
same,Potency,[11],2.64 µM (active)
same,Potency,[12],inactive
same,Potency,[13],inactive
same,Potency,[14],inactive
same,Potency,[19],inactive
same,Potency,[15],inactive
CC=C1C2C=C(C)CC1(N)c1ccc(=O)[nH]c1C2 (configuration not stated),Potency,[1],inactive
same,Potency,[2],inactive
same,Potency,[3],inactive
same,Potency,[4],inactive
same,Potency,[20],inactive
same,Potency,[7],inactive
same,Potency,[9],inactive
same,Potency,[18],inactive
same,Potency,[10],inactive
same,Potency,[13],inactive
same,Potency,[15],inactive
same,Potency,[16],inactive
same,Potency,[17],inactive
CN1CC(=O)NC1=NC(=O)Nc1cccc(Cl)c1,Potency,[1],18.7 µM (active)
same,Potency,[2],14.8 µM (active)
same,Potency,[3],inactive
same,Potency,[4],2.96 µM (active)
same,Potency,[6],23.5 µM (active)
same,Potency,[8],18.7 µM (active)
same,Potency,[9],20.9 µM (active)
same,Potency,[18],23.5 µM (active)
same,Potency,[10],29.6 µM (active)
same,Potency,[11],inactive
same,Potency,[13],20.9 µM (active)
same,Potency,[14],23.5 µM (active)
same,Potency,[19],14.8 µM (active)
same,Potency,[15],inactive
same,Potency,[16],11.8 µM (active)
same,Potency,[17],inactive
CN(C)c1ccc(-c2nc3ncc(Cl)c(N4CCN(CC(=O)Nc5nccs5)CC4)c3[nH]2)cc1,Potency,[1],3.72 µM (active)
same,Potency,[2],inactive
same,Potency,[3],5.26 µM (active)
same,Potency,[4],inactive
same,Potency,[5],2.96 µM (active)
same,Potency,[6],5.26 µM (active)
same,Potency,[8],14.8 µM (active)
same,Potency,[9],2.96 µM (active)
same,Potency,[18],2.64 µM (active)
same,Potency,[11],inactive
same,Potency,[13],1.32 µM (active)
same,Potency,[14],inactive
same,Potency,[16],0.833 µM (active)
O=C(O)C1=CO[C@@H](O[C@@H]2O[C@H](CO)[C@H](O)[C@H](O)[C@H]2O)[C@@H]2C(CO)=CC[C@H]12,Potency,[1],inactive
same,Potency,[2],inactive
same,Potency,[3],inactive
same,Potency,[4],inactive
same,Potency,[20],inactive
same,Potency,[7],inactive
same,viability,[8],118%
same,Potency,[18],inactive
same,Potency,[10],inactive
same,Potency,[11],inactive
same,Potency,[13],inactive
same,Potency,[19],4.18 µM (active)
same,Potency,[15],inactive
same,Potency,[16],inactive
same,Potency,[17],inactive
CC(C)N(CCCNC(=O)Nc1ccc(C(C)(C)C)cc1)C[C@H]1O[C@@H](n2cc(Br)c3c(N)ncnc32)[C@H](O)[C@H]1O,Potency,[1],20.9 µM (active)
same,Potency,[2],23.5 µM (active)
same,Potency,[3],14.8 µM (active)
same,Potency,[4],inactive
same,Potency,[5],20.9 µM (active)
same,Potency,[9],20.9 µM (active)
same,Potency,[18],20.9 µM (active)
same,Potency,[10],23.5 µM (active)
same,Potency,[14],23.5 µM (active)
same,Potency,[15],23.5 µM (active)
same,Potency,[16],18.7 µM (active)
Clc1ccc(C2(c3ccc(-c4cn[nH]c4)cc3)CCNCC2)cc1,Potency,[1],10.5 µM (active)
same,Potency,[2],23.5 µM (active)
same,Potency,[3],14.8 µM (active)
same,Potency,[4],2.35 µM (active)
same,Potency,[20],1.05 µM (active)
same,Potency,[6],16.6 µM (active)
same,Potency,[18],3.72 µM (active)
same,Potency,[10],18.7 µM (active)
same,Potency,[11],13.2 µM (active)
same,Potency,[12],0.148 µM (active)
same,Potency,[13],11.8 µM (active)
same,Potency,[14],6.62 µM (active)
same,Potency,[15],26.4 µM (active)
same,Potency,[17],16.6 µM (active)
COc1ccc(-c2nc3ccc(C4=NNC(=O)CC4C)cc3[nH]2)cc1 (configuration not stated),Potency,[1],inactive
same,Potency,[2],inactive
same,Potency,[3],inactive
same,Potency,[4],inactive
same,Potency,[5],inactive
same,Potency,[6],inactive
same,viability,[8],101%
same,Potency,[18],inactive
same,Potency,[10],inactive
same,Potency,[13],inactive
same,Potency,[14],inactive
same,Potency,[15],inactive
same,Potency,[16],inactive
same,Potency,[17],inactive

# — PubChem BioAssay (NCATS)
